This is an account of results in PubChem BioAssay (NCATS).

Values without a mark were called inactive. Active and inactive are the calls of the source. Unless noted, the call rests on the fitted dose curve; in most records, active means well fitted curve in the direction sought with a large enough effect; inconclusive means small, poorly fitted or top-dose-only effect, or another doubt; inactive means no such curve, though single readings can be large; an effect the other way counts as inactive or inconclusive.

Experiment [1] addresses Estrogen receptor (Homo sapiens) (UniProt P03372). The experiment in a line: qHTS assay for small molecule antagonists of estrogen receptor alpha signaling (AID 588513; active means well fitted curve in the direction sought with a large enough effect in the signal ratio, with a control signal flat, not every such curve was filed as active; inconclusive means small, poorly fitted or top-dose-only effect, or effect the other way, or a change in a side signal; inactive means no such curve, though single readings can be large or run the other way; the % refers to the signal ratio; further: potency means the concentration at half of the fitted maximal effect). In short, it runs like this:
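ER-alpha-UAS-bla GripTite HEK 293 cells in 2% charcoal/dextran-treated FBS medium; compounds titrated (1:2, duplicate), then stimulated with 0.5 nM 17-beta-estradiol for 18 h at 37C. CCF4 beta-lactamase fluorescence; Hill-fit IC50 and efficacy.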
Background: In qHTS, concentration-response curves come from the screen itself.

The target in experiment [2] is Vitamin D3 receptor (Homo sapiens) (UniProt P11473). The experiment in a line: qHTS assay for small molecule antagonists of vitamin D receptor signaling (AID 588541; calls by dose curve; further: potency means the concentration at half of the fitted maximal effect). In short, it runs like this: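 VDR-UAS-bla HEK293T cells (2000/well, 2% charcoal-stripped FBS) were treated with titrated compounds plus 1-alpha,25-dihydroxyvitamin D3 (50 nM or 3 nM final) for 16 h at 37 C. CCF4 beta-lactamase fluorescence was read; Hill fits gave IC50.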
Sequence of Vitamin D3 receptor (Homo sapiens) (P11473 whole entry, looked up): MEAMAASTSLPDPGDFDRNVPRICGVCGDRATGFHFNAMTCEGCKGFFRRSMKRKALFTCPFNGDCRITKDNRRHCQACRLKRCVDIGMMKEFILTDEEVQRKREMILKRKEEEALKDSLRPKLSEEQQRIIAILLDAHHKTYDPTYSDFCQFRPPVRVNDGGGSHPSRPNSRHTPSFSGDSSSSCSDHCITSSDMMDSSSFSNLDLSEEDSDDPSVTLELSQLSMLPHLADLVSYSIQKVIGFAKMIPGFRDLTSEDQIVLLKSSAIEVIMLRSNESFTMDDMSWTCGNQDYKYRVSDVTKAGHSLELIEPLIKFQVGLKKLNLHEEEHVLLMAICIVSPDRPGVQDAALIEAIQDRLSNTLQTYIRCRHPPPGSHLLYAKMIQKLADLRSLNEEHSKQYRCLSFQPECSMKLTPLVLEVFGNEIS

The target of experiment [3] is Voltage-gated inwardly rectifying potassium channel KCNH2 (Homo sapiens) (UniProt Q12809). The experiment in a line: qHTS Assay for Small Molecule Inhibitors of the Human hERG Channel Activity (AID 588834).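 Further: top concentration of the series differs between compounds; on the % scale 0 is the no-effect control and ±100 the full control effect; lower thallium flux fluorescence means stronger hERG block; nearly all actives have a fitted effect of over 50% in size.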 In short, it runs like this:
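Thallium serves as surrogate for K+ influx through BacMam-delivered hERG in U2OS cells. Compounds are added for about 10 minutes after dye loading; stimulation buffer then starts flux, monitored kinetically on FDSS.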

Experiment [4] in a line: qHTS assay for small molecule disruptors of the mitochondrial membrane potential - 1 hr assay (AID 651754; calls by dose curve; further: potency means the concentration at half of the fitted maximal effect; nearly all actives have a fitted effect of over 35% in size). Summed up:
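Read-out: dye fluorescence at 490 nm ex/535 nm em (monomers) and 540 nm ex/590 nm em (aggregates) in HepG2 cells. Compound exposure 1 hr at 37C, followed by 30 min dye loading.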

Experiment [5] in a line: qHTS assay for small molecule disruptors of the mitochondrial membrane potential - 5 hr assay (AID 651755; calls by dose curve; further: potency means the concentration at half of the fitted maximal effect; nearly all actives have a fitted effect of over 40% in size). Conditions: JC-1-type ratio dye. Summed up: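 Seed HepG2 overnight, add compound, incubate 5 hr at 37C and 5% CO2, stain 30 min with Mito-MPS, then measure monomer (490/535 nm) and aggregate (540/590 nm) fluorescence.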
Experiment [6] can be described thus: qHTS assay for environmental chemicals that activate the Aryl hydrocarbon Receptor (AhR) signaling pathway (AID 651777). Further: % of control where 0% means no effect; nearly all actives have a fitted effect of over 15% in size. Conditions: 1A2-DRE human hepatoma cells, luciferase, 24 h; active compounds read high. In short, it runs like this: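 Measured luciferase activity, read 30 min after One-Glo addition at room temperature, from human hepatoma cells bearing a dioxin response element–CYP1A2 promoter reporter and exposed to compound for 24 hr at 37 C.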

Experiment [7] addresses Peroxisome proliferator-activated receptor alpha (Homo sapiens) (UniProt Q07869). The experiment in a line: qHTS assay for small molecule agonists of the peroxisome proliferator-activated receptor alpha (PPARalpha) signaling pathway (AID 651778). Further: % of control where 0% means no effect. Conditions: PathHunter PPARalpha complementation, chemiluminescence, 6 h; active compounds read high. Summed up:
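Cells plated at 2,000/well and held overnight at 37 C, 5% CO2, then compound added by pin tool for 6 hr; after PathHunter detection reagent and 60 min at room temperature, chemiluminescence from enzyme complementation was read.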

Experiment [8] addresses Nuclear receptor ROR-gamma (Homo sapiens) (UniProt P51449). The experiment in a line: qHTS assay for small molecule antagonists of the retinoid-related orphan receptor gamma (ROR-gamma) signaling pathway (AID 651802). Further: potency means the concentration at half of the fitted maximal effect; nearly all actives have a fitted effect of over 60% in size. Conditions: ROR-gamma antagonist cell reporter assay. Summed up:
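Luciferase read-out: ONE-Glo luminescence after 30 min at room temperature, following 16hr doxycycline induction at 37C, 5% CO2 of CHO cells with TET-inducible ROR and RORE-LUC reporter; decreased luminescence = reduced reporter activity.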

The nature of experiment [9]: qHTS assay for small molecule antagonists of the retinoid-related orphan receptor gamma (ROR-gamma) signaling pathway - cell viability counter screen (AID 720652; active means well fitted curve in the direction sought with a large enough effect in the repeat runs; inconclusive means weak or mixed curves; inactive means no such curve, though single readings can be large; an effect the other way counts as inactive or inconclusive;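 further: potency means the concentration at half of the fitted maximal effect; compound exposure lasted 16 hr before ATP read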). Conditions: RORgamma reporter cell line viability counter screen. In short, it runs like this:
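CHO RORE-LUC/TET-ROR line, 1,000 cells/well, 37 C 5% CO2 5 hr; cpd or DMSO + doxycycline induction, 16 hr. CellTiter-Glo, 30 min RT, luminescence = ATP content.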

Experiment [10] is described as follows: qHTS assay for small molecule agonists of the antioxidant response element (ARE) signaling pathway measured by Nrf2-dependant transcriptional activity - cell viability counter screen (AID 720653; active means well fitted curve in the direction sought with a large enough effect in the repeat runs; inconclusive means weak or mixed curves; inactive means no such curve, though single readings can be large; an effect the other way counts as inactive or inconclusive; further: potency means the concentration at half of the fitted maximal effect). Conditions: ARE-bla HepG2 viability, CellTiter-Glo ATP luminescence, 16 h; max response: active compounds read low. In short, it runs like this: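 ARE-bla HepG2 cells (2,000/well) rested 5 hrs at 37C/5% CO2, then exposed to compounds in DMSO for 16 hrs. Viability was read in the same wells as intracellular ATP by luminescence, 30 min at room temperature after reagent addition.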

The nature of experiment [11]: qHTS assay for cell viability of HEK293 cells (AID 743288). Further: potency means the concentration at half of the fitted maximal effect; nearly all actives have a fitted effect of over 50% in size. Conditions: ATP luminescence (CellTiter-Glo), 18 h; max response: active compounds read low. Summed up: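 Steps: plate 2,000 parental HEK293 cells per well; incubate ≥5 h, 37 C; add compounds in DMSO; incubate 18 h, 37 C; add CellTiter-Glo; wait 30 min at room temperature; read luminescence.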
Experiment [12] in a line: qHTS assay for cell viability of the p53RE-bla HCT-116 cell line (AID 743292). Further: potency means the concentration at half of the fitted maximal effect; nearly all actives have a fitted effect of over 55% in size. In short, it runs like this: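 Intracellular ATP of p53RE-bla HCT-116 cells measured by luciferase luminescence following 16 h compound incubation at 37 C; DMSO-only wells served as vehicle controls.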
Experiment [13] has as its target Furin (Homo sapiens) (UniProt P09958). The experiment in a line: Furin counterscreen qHTS for Zika virus inhibitors (AID 1347149).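 Further: purified recombinant full-length human furin enzyme at 5 nM; fluorescence gain from furin cutting a BOC-RVRR-AMC peptide substrate over 15 min; top concentration of the series differs between compounds; plate controls were no-inhibitor control for no effect and no-enzyme control for full effect; nearly all actives have a fitted effect of over 70% in size.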 In short, it runs like this: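 Counterscreen measures cleavage of 2 microM BOC-RVRR-AMC, below its ~15 microM Km, by 5 nM full-length human furin at pH 7.0 after a 15-min compound preincubation. Inhibition derives from the 15-min fluorescence increase at 37C.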
In general terms: A counterscreen serves to expose hits that act by an unwanted route or on another target.

The nature of experiment [14]: ZIKV-mCherry secondary qHTS for Zika virus inhibitors (AID 1347158). Further: top concentration of the series differs between compounds. In short, it runs like this:
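Read-out is percent infection: mCherry-positive Vero cells (nuclear-proximal intensity >450 RFU, 3 SD above negative controls) counted by high-content imaging of Hoechst-stained, PFA-fixed wells after 48-72 h with ZIKV-mCherry at MOI 1 and compound.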

The test system of experiment [15] is Zika virus NS2B-NS3 protease (linked). The experiment in a line: 384 well plate NINDS AMC confirmatory qHTS for Zika virus inhibitors (AID 1347163). Further: potency means the concentration at half of the fitted maximal effect; nearly all actives have a fitted effect of over 50% in size. In short, it runs like this: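 Enzyme (5, 30 or 60 nM final) first met test compounds for ~15 min. The AMC-tagged peptide Ac-VKTGKR-AMC followed at 30 microM. Fluorescence was then recorded at 25 min and scaled against no-enzyme and no-inhibitor wells.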

Experiment [16] concerns Zika virus NS2B-NS3 protease (linked construct). The experiment in a line: 384 well plate NINDS Rhodamine confirmatory qHTS for Zika virus inhibitors (AID 1347164).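 Further: fluorescence from protease cleavage of Ac-LKRR-rhodamine 110 substrate; potency means the concentration at half of the fitted maximal effect; nearly all actives have a fitted effect of over 65% in size.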 Summed up:
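Linked NS2B-NS3 protease (final 5, 30 or 60 nM) preincubated ~15 minutes with compounds, then 10 microM Ac-LKRR-Rhodamine 110 added. Fluorescence (485/538 nm) read after 25 minutes at room temperature, normalized to no-enzyme and no-inhibitor controls.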

The nature of experiment [17]: Vero cells viability qHTS for Zika virus inhibitors (AID 1347167). Further: on the % scale 0 is the no-effect control and ±100 the full control effect. Summed up:
(§1)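 To flag cytotoxic protease inhibitors, viability is measured by ATP-dependent luminescence (CellTiter Glo) after cells attached overnight receive compound for 24 to 48 hours in DMEM with 4% FBS.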

A short description of experiment [18]: HepG2 cells viability qHTS for Zika virus inhibitors (AID 1347168). Further: potency means the concentration at half of the fitted maximal effect. In short, it runs like this: as §1
Experiment [19] in a line: Tertiary RLuc qRT-PCR qHTS assay for Zika virus inhibitors (AID 1347169). Further: potency means the concentration at half of the fitted maximal effect; nearly all actives have a fitted effect of over 55% in size. In short, it runs like this: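 Vero cells (1,000/well) infected with recombinant ZIKV-RLuc (Cambodian) at MOI 1-2 after compound addition, 48-72 hrs at 37 degrees C. Live-cell Renilla luciferase substrate added; luminescence read after 1-1.5 hrs.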
(Real-time PCR tracks product formation cycle by cycle.)

A short description of experiment [20]: qHTS assay for small molecule activators of the human pregnane X receptor (PXR) signaling pathway (AID 720659; call rule not given here; further: 0% is about no effect).

Sequence of Voltage-gated inwardly rectifying potassium channel KCNH2 (Homo sapiens) (Q12809 whole entry, looked up): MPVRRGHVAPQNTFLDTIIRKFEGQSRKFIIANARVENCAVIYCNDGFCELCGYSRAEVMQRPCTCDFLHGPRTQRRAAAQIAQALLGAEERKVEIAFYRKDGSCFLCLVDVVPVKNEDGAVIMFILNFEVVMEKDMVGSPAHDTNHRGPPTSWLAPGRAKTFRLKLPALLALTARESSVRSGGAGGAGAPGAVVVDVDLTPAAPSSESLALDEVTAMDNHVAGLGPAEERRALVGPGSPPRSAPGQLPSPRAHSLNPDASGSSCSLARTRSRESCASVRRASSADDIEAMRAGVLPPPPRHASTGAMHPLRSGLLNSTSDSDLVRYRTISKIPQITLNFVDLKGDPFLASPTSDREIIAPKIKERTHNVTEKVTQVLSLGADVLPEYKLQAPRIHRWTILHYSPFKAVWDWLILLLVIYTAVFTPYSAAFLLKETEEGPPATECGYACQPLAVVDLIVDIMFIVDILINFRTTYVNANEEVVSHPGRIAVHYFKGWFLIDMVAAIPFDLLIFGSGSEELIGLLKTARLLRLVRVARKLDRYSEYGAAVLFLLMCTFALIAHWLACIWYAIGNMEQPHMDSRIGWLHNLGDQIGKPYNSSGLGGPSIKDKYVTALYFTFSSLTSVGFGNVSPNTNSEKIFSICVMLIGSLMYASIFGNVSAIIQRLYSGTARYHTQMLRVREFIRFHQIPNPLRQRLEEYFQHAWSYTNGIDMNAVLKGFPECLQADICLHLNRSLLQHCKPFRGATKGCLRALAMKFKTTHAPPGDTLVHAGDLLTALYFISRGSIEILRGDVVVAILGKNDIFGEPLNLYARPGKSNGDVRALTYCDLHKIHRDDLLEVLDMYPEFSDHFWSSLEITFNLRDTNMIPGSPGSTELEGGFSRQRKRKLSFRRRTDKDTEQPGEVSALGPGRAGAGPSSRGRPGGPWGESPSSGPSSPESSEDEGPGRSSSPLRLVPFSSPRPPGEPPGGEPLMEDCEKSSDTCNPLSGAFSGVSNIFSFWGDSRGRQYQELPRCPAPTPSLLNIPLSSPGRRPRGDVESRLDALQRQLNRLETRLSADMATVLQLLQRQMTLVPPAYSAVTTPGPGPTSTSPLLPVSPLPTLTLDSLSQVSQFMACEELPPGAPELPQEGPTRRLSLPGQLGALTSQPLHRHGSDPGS
Sequence of Estrogen receptor (Homo sapiens) (P03372 whole entry, looked up): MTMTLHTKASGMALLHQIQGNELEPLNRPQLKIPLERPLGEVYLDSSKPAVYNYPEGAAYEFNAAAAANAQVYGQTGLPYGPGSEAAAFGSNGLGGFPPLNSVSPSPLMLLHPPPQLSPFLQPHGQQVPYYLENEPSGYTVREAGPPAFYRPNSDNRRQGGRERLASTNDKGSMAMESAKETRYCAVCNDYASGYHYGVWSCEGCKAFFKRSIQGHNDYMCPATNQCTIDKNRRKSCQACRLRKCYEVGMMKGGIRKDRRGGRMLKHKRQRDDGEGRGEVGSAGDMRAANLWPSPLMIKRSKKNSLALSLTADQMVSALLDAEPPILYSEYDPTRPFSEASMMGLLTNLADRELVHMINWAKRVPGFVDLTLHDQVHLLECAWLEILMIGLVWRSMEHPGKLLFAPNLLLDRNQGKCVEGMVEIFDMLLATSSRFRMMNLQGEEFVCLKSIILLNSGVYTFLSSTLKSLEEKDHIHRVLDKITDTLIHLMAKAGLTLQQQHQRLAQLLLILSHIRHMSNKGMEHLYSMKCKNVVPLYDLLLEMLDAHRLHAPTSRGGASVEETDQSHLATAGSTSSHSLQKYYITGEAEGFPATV
Sequence of Peroxisome proliferator-activated receptor alpha (Homo sapiens) (Q07869 whole entry, looked up): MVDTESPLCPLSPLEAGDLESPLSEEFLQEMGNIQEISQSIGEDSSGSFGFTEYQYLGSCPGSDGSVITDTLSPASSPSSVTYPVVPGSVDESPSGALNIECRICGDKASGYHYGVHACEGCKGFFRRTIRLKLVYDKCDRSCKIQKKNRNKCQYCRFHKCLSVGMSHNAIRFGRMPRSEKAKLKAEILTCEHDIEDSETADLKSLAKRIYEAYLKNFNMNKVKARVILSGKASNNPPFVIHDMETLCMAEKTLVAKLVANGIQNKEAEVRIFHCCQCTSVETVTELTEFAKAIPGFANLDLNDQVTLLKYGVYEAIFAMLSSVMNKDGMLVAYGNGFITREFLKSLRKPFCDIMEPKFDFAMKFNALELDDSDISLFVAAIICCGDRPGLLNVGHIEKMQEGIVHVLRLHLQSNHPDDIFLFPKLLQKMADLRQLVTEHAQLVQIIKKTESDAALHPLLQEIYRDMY
Sequence of Furin (Homo sapiens) (P09958 whole entry, looked up): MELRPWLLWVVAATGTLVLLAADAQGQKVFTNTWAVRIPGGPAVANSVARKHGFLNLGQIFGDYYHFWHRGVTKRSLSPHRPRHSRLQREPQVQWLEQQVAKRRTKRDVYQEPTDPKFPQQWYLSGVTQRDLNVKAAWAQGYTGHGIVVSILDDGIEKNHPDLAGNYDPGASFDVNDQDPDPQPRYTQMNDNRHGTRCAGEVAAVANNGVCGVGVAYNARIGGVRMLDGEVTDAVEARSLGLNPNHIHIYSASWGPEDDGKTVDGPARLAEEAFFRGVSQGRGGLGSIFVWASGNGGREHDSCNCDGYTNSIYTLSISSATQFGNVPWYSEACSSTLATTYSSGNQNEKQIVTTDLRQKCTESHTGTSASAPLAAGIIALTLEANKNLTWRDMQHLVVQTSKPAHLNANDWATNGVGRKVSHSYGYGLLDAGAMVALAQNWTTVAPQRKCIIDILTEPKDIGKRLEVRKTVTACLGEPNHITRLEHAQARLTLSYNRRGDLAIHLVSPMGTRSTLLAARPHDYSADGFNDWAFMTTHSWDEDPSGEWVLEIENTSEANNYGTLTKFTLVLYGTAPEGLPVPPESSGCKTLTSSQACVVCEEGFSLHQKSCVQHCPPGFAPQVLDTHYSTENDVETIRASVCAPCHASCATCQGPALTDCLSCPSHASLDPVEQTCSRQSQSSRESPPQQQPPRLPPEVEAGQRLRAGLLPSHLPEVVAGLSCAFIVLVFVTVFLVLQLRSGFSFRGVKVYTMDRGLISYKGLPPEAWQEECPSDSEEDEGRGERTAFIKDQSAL
Sequence of Nuclear receptor ROR-gamma (Homo sapiens) (P51449 whole entry, looked up): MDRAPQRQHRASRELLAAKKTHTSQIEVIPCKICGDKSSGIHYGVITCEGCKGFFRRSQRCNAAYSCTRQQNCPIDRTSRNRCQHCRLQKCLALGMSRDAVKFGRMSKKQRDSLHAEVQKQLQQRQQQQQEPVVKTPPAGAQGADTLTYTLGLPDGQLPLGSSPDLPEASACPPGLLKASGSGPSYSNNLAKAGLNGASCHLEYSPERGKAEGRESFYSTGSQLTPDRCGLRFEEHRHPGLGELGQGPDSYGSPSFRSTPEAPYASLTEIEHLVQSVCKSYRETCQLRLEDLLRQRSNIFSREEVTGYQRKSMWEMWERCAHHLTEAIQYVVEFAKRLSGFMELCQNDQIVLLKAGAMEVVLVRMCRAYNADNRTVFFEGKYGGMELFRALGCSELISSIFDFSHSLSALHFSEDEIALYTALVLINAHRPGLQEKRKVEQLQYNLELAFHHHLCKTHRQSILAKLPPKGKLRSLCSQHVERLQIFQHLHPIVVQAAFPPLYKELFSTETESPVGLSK

With `O=C1c2c(O)ccc([N+](=O)[O-])c2C(=O)c2c([N+](=O)[O-])ccc(O)c21`, the Potency is 14.1 µM [inconclusive] (active) in experiment [1]; 22.4 µM (active) in [2]; 5.31 µM (active) in [4]; 3.76 µM (active) in experiment [5]; 16.8 µM (active) in [8]; 33.5 µM (active) in experiment [9]. Also, the Potency in experiment [10] is 20 µM (active); in experiment [11], 39.8 µM (active); in experiment [12] it was 39.8 µM (active); in experiment [15], 100 µM (active); in experiment [16], 70.8 µM (active); in experiment [18] it was 42.6 µM (active). In experiment [19], the Potency is 13.5 µM (active). Also, the Potency result in experiment [3], in experiment [13], in [14] and in [17] was “inactive” in each case. Further, the activation in experiment [6] is 5.47%. Further, in experiment [7], the max response was -6.07%. The call in experiment [20] was inactive.
